High-throughput results (PubChem BioAssay)
PHOSPHO1 inh = PubChem AID 1565. inhibition, % at 13.3 µM. hit rate 1.1% among 290,000. recombinant PHOSPHO1, absorbance phosphatase assay. Phosphoethanolamine/phosphocholine phosphatase (Homo sapiens), Q8TCT1; in the data active = inhibition above about 60%
Target sequence (Q8TCT1 whole entry, looked up): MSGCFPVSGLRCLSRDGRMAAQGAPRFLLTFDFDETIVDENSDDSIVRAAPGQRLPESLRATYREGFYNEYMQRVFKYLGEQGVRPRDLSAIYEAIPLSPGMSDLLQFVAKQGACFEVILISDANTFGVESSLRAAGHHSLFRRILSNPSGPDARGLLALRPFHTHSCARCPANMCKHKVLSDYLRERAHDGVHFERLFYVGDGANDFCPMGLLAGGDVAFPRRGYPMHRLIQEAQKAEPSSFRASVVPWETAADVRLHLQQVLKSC
CTSL1 counter = Fasciola hepatica cathepsin L1 inhibitors, primary screen, counter-screen for PFM18AAP inhibitor project, biochemical, QFRET, fluorogenic peptide substrate. AID 1906, 2009. hit rate 0.49% among 300,000. recombinant F. hepatica cathepsin L1, Z-Leu-Arg-MCA fluorescence. inhibition, % at 5.96 µM;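 active = inhibition above the mean of all tested compounds plus 3 SD, set per screening campaign, cut at about 17% in these data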;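 also: 0% = plate median of test compound wells and 100% = 1 µM Z-Phe-Ala-diazomethylketone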
CendR NRP1 mod = modulators of CendR peptide binding to NRP-1, primary screen, biochemical, fluorescence polarization, uHTS; hit rate 0.85% among 360,000; inhibition, % at 25 µM; FAM-RPARPAR peptide binding to NRP-1; Neuropilin-1 (Homo sapiens), O14786;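 active = inhibition or corrected inhibition above about 18%, plus a signal ratio from 0.5 to 1.5, limit read from the data, passing the limit was not always enough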
TPT1 inhibitor = Candida albicans TPT1 enzyme inhibitors, primary screen, biochemical, fluorescence polarization. hit rate 0.81% among 300,000. inhibition, % at 5 µM. recombinant caTPT1, FP RNA substrate dephosphorylation. tRNA 2'-phosphotransferase TPT1 (Candida albicans SC5314). AID 1962, 2009;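 active = inhibition above the mean of all tested compounds plus 3 SD, set per screening campaign, cut at about 24% in these data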;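 also: plate controls were DMSO alone for no effect and ferristatin control at 100 nM for full effect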
HNF4A DNA FP = change in binding of human HNF4A to DNA, primary screen, biochemical, fluorescence polarization, FITC-DNA; hit rate 0.3% among 360,000; 1 h; Hepatocyte nuclear factor 4-alpha (Homo sapiens), P41235; AID 1224865, 2016; activity change, % at 10 µM; in the data active = activity change above about 30%, passing the limit was not always enough
Rpn11 inh = Rpn11 (PSMD14) deubiquitinase inhibitors, primary screen, biochemical, fluorescence polarization, uHTS; hit rate 0.59% among 360,000; 26S proteasome non-ATPase regulatory subunit 14 (Homo sapiens), O00487; AID 588493, 2011; human 26S proteasome, Ub4-pepOG fluorescence polarization; 20S core pre-blocked with epoxomicin; inhibition, % at 20 µM;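 active = inhibition at 20 µM, scaled to each plate's controls, above about 33%, limit read from the data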
Target sequence (O00487 whole entry, looked up): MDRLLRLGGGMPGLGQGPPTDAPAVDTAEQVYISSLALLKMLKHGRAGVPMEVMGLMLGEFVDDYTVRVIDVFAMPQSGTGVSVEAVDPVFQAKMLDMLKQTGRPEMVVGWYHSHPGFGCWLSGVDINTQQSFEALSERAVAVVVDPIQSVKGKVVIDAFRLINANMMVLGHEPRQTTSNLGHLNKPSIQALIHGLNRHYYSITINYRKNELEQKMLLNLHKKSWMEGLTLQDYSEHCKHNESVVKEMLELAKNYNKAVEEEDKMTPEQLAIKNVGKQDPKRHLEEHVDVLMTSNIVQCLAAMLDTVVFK
TPT1 inh confirm = Candida albicans TPT1 inhibitors, confirmation, biochemical, fluorescence polarization, triplicate; shares compounds with TPT1 inhibitor; AID 2149, 2009; recombinant caTPT1, RNase T1 coupled; hit rate 74% among 2,400; inhibition, % at 5 µM;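 active = inhibition above the primary screen limit, the mean inhibition of all tested compounds plus 3 SD, cut at about 25% in these data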
RNase T1 inh = RNase T1 inhibitors, counter-screen for TPT1 inhibitor project, biochemical, fluorescence polarization; AID 2153, 2009; hit rate 83% among 2,400; RNase T1 cleavage, 1536-well; shares compounds with TPT1 inhibitor; inhibition, % at 5 µM;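 active = inhibition above the solvent-only control well mean plus 3 SD, limit set per screening run, cut at about 23% in these data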;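 also: plate controls were DMSO wells with enzyme for no effect and wells without RNase T1 for full effect; inhibitors block cleavage so intact labeled substrate keeps polarization high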
* marks the source's active call; other numbers are inactive results; / = not tested or not shown; + = active, no number. Shown are actives, neighbours in structure and some others; about 3.3% of the full set was active somewhere.

SMILES	PHOSPHO1 inh	CTSL1 counter	CendR NRP1 mod	TPT1 inhibitor	HNF4A DNA FP	Rpn11 inh	TPT1 inh confirm	RNase T1 inh
O=C1CSC(=S)N1/N=C/c1cc(Br)c(O)c(Br)c1	48	0	140	82*	158	/	75*	84*
COc1ccc2o/c(=N\O)c(C(=O)Nc3ccccc3OC)cc2c1	8	-3	-1	162*	1	0	127*	125*
O=C(O)CC(Cc1ccccc1)(C(=O)O)c1ccccc1 (centres undefined)	29	-5	4	-1	0	7	/	/
CC(=O)N(c1ccc2oc(=O)sc2c1)S(=O)(=O)c1ccc(C(=O)O)cc1	2	0	22	-3	-4	-2	/	/
COc1cccc(NC(=O)CCC2CCN(C(=O)C3CC=CCC3)CC2)c1 (centres undefined)	12	1	13	-6	12	-2	/	/
COC(=O)Cc1cc(C)cc2c(=O)cc(-c3ccoc3)oc12	/	-2	-14	34*	91	/	53*	66*
COc1cc(C(=O)OCC(=O)Nc2c(F)cccc2F)cc(OC)c1C	20	-5	-12	1	0	0	/	/
CCn1c(=O)c2c(nc(SCC(=O)N3CCCC(C)C3)n2C)n(C)c1=O (centres undefined)	39	-2	1	-1	0	3	/	/
CCOC(=O)c1c(-c2ccccc2)csc1/N=C/C1C(=O)CCCC1=O	9	-2	-14	114*	3	4	21	33*
Cc1ccc(C(=O)Nc2nc(-c3ccccn3)cs2)o1	15	2	-1	0	-1	16	/	/
Cc1ccc(OCC(=O)Nc2ccc(S(=O)(=O)Nc3ccccn3)cc2)c(C)c1	-2	3	1	36*	-3	-1	3	6
Cc1sc2nc(CSc3nc4ccccc4s3)[nH]c(=O)c2c1C	-74	-4	/	42*	/	/	52*	64*
CN(C(=O)c1c(Br)cnn1C)C12CC3CC(CC(C3)C1)C2	14	/	/	/	/	/	/	/
CCNC(=O)c1ccc(NS(=O)(=O)c2ccccc2)cc1	34	-3	17	0	-3	-6	/	/
Cn1cncc1C#Cc1ccc2cc(CCCO)oc(=O)c2c1	/	/	-15	/	1	-6	/	/
COc1ccccc1CNC(=O)CSc1n[nH]c(N)n1	-2	1	4	0	3	-2	/	/
COc1cc2c(cc1OC)/C(=C/c1ccc(Cl)cc1)C(=O)OC2	-7	0	2	-1	-1	-2	/	/
CCSC1=N/C(=C\C=C2/Oc3ccccc3N2CC)C(=O)S1	14	-4	-191	138*	187	/	148*	143*
CCOc1ccc(/C=C2\SC(=S)N(CC(=O)N(CCO)C(C)(C)C)C2=O)cc1	10	3	2	4	-2	4	/	/
CCOC(=O)c1c(CC(C)C)csc1/N=C/C1C(=O)CCCC1=O	24	0	1	126*	3	14	15	20
O=C(Nc1nnc(-c2ccc(Cl)cc2)o1)Nc1ccccc1F	20	1	7	2	1	-4	/	/
CC(=O)N(\C=C/C=C/C=C1\Sc2ccccc2C1=O)c1ccccc1	-23	0	-88	58*	49*	18	84*	94*
CCN(Cc1ccccc1)c1ccc(/C=C(\C#N)c2ccccn2)cc1	-2	1	-25	67*	25	33	46*	50*
COc1cc(CN2CCN(C(=O)c3cccc4ccccc34)CC2)cc(OC)c1O	20	-1	4	2	0	-3	/	/
CCCNC(=O)COc1coc(CN2CCN(c3cccc(Cl)c3)CC2)cc1=O	26	0	-3	2	2	-2	/	/
SMILES	PHOSPHO1 inh	CTSL1 counter	CendR NRP1 mod	TPT1 inhibitor	HNF4A DNA FP	Rpn11 inh	TPT1 inh confirm	RNase T1 inh
CC(C)NC(=O)C1CCN(C2CCN(C(=O)/C=C/c3cccs3)CC2)CC1	2	5	-8	25*	1	-5	6	15
CCOC(=O)/C(=C/C=C1\Sc2cc(OCC)c(OCC)cc2N1CC)C(C)=O	0	3	133	+	-104	/	149*	142*
Cn1nnnc1SCc1nc2scc(-c3ccc(Cl)cc3)c2c(=O)[nH]1	15	0	-73	29*	39*	/	50*	59*
N=c1c2ccccc2nnn1-c1cccc(C(F)(F)F)c1	25	0	3	1	-1	5	/	/
CCOC(=O)C1(Cc2cccc(Cl)c2)CCCN(C(=O)c2ccco2)C1 (centres undefined)	16	-1	-6	-1	1	-3	/	/
CC(C)c1ccc(/C=C2\CC/C(=C\C=N\N(C)C)C2=O)cc1	23	4	-41	80*	15	30	75*	82*
CCOC(=O)/C=c1\s/c(=C\c2c(OC)ccc3ccccc23)c(=O)n1CC(=O)NCC1CCCO1 (centres undefined)	10	-1	-30	28*	14	/	41*	50*
Cc1ccc(NS(=O)(=O)c2ccc(C)c(NC(=O)c3ccc(S(=O)(=O)N4CCCCCC4)cc3)c2)c(C)c1	/	/	-3	/	-1	13	/	/
Nc1c(C(=O)N/N=C/c2cccnc2)oc2nc(-c3ccco3)cc(-c3ccco3)c12	-35	0	1	44*	-44	-48	76*	81*
COc1cc(/C=C2/SC(=S)N(Cc3ccccc3)C2=O)cc(Cl)c1O	20	3	120	37*	103	/	4	22*
Cc1cc(C(=O)N2CCC(C(=O)O)CC2)c(C)o1	0	5	-4	-2	5	-10	/	/
O=C(Nc1ccccc1)C1=C(O)CC(c2ccco2)CC1=Nc1ccccc1 (centres undefined)	28	4	-4	2	-2	8	/	/
CCOC(=O)CC(NC(=O)Cn1nnc(-c2ccccc2F)n1)c1ccccc1Cl (centres undefined)	-26	-1	0	-5	4	1	/	/
CSC1=NSC2=NC(=O)/C(=C/c3coc4ccccc4c3=O)C(=N)N12	5	2	132	52*	42	28	60*	62*
N#C/C(=C/c1ccc(N2CCCCCC2)o1)c1cccc(F)c1	-24	5	127	160*	98	/	177*	163*
Nc1ccc(N=Nc2ccc(N)cc2)cc1	24	3	-31	16	21	21	/	/
CCC(C)c1ccc(NC(=O)CN(C)CC(=O)Nc2cccc(OC)c2)cc1 (centres undefined)	18	1	5	-4	3	4	/	/
CC1(C(=O)Nc2cnc3ccccc3c2)CCN1C(=O)c1ccccc1CCc1ccccc1 (centres undefined)	/	/	-1	/	-1	8	/	/
